# Rango complex inh = Rango-importin beta binding inhibition; Q14974; Rango CFP/YFP FRET sensor + importin beta, 45 min; Potency, µM (series often up to 92.2 µM), inactives show at the top dose inhibition of complex formation; 0.031% of 340,000 active; calls by dose curve;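 note: potency is the fitted concentration of half-maximal effect; 0% = DMSO wells and 100% = buffer wells lacking importin beta; nearly all actives have a fitted effect of over 15% in size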
#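 FRET biosensor Rango (snurportin 1 IBB between N-terminal EYFP and C-terminal Cerulean), 50 nM in PBS/1 mM DTT/0.02% Tween-20/0.1% BSA, preincubated 5 min RT with compound; 0.125 microM importin beta added, 45 min RT, CFP/YFP FRET ratio read.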
# PI5P4Ka inh = blocks human PI5P4K alpha kinase activity | max response, % | AID 652105 | 1.2% of 330,000 active | P48426 | PI5P4Kalpha enzyme, ADP-Glo luminescence, 60 min; active compounds read low; active = max response of -50% or lower; inconclusive = between -30% and -50%; inactive = -30% or higher; note: value at the top dose of about 77 µM; % is set by controls: 0 for no effect and ±100 for the full control effect
#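 qHTS, 1536-well: enzyme/substrate mix, compound by pin tool, 5 microM ATP final; RT 60 min; ADP-Glo reagents 1 (45 min) then 2 (30 min); luminescence.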
# PLK1 PBD inh = PLK1 (human) polo-box domain binding inhibition | 2.8% of 360,000 active | Potency, µM, for the others: max response, negative = inhibition, most hits filed as inhibitors | Plk1 PBD binding of FITC phosphopeptide, fluorescence polarization; note: potency is the fitted concentration of half-maximal effect; series mostly up to about 57 µM; % is set by controls: 0 for no effect and ±100 for the full control effect; nearly all actives have a fitted effect of over 65% in size
# Target sequence (P53350 whole entry, looked up, the tested form may be a part): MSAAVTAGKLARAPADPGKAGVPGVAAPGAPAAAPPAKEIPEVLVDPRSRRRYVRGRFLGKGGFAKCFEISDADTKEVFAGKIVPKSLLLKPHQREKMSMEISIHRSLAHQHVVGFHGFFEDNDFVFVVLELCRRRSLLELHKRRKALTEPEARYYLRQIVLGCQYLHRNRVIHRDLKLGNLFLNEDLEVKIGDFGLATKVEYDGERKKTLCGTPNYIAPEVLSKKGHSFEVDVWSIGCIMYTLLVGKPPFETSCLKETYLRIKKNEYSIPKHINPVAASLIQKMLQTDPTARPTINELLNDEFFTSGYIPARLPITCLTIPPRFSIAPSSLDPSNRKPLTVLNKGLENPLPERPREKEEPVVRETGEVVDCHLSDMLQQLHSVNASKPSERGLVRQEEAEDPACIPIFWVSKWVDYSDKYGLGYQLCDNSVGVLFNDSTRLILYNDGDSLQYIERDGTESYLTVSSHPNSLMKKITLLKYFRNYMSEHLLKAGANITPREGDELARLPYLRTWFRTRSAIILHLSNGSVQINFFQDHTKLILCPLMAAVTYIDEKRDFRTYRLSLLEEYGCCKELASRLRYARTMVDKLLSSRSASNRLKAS
# KAT2A inh = GCN5L2 (KAT2A) acetyltransferase inhibition; 0.21% of 390,000 active; GCN5L2 HAT assay, ThioGlo1 CoA-SH fluorescence; Potency, µM (series often up to 58.9 µM), for inactives: top-dose activity change, negative = inhibition, hits mostly inhibitors; AID 504327; note: potency is the fitted concentration of half-maximal effect; % is set by controls: 0 for no effect and ±100 for the full control effect
#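 Fluorescence readout, Ex340nm/Em540nm: ThioGlo1 (50uM final) reacts with free CoA thiol released as 20nM GCN5L2 acetylates H3(1-25) peptide (75uM) using acetyl-CoA (70uM). Compound and enzyme sat 15 min beforehand; 20 min room-temperature reaction.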
# Rango dissoc inh = inhibition of RanGTP-driven Rango-importin beta dissociation; Biochemical FRET Rango-importin beta, RanGTP-induced dissociation; Potency, µM (titrated, usually from 46.1 µM), for the others: at the highest dose activity change, negative = inhibition; 0.071% of 340,000 active; AID 540253; calls by dose curve; note: potency is the fitted concentration of half-maximal effect; % of control where 0% means no effect; nearly all actives have a fitted effect of over 45% in size
#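 Rango/importin beta premix (0.1/0.25 uM final), PBS + 1 mM DTT + 0.02% Tween-20 + 0.1% BSA; cpd 5 min RT; FRET pre-read; + RanGTP-RCC1 (0.6 uM Ran, 2 mM GTP, 0.2 uM RCC1); 45 min RT; FRET post-read, ex 430, em 486/530 nm.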
# VDR inhibitor = vitamin D3 receptor (human) inhibition; VDR-SRC2-3 peptide fluorescence polarization, 2 h; P11473; 0.93% of 400,000 active; Potency, µM, for the others: max response, negative = inhibition, usual class: inhibitors; note: potency is the fitted concentration of half-maximal effect; % is set by controls: 0 for no effect and ±100 for the full control effect
#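 Signal is fluorescence polarization, reporting how far test compounds block the interaction of VDR with the SRC2-3 coregulator peptide after a 2 h room-temperature incubation.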
# Active calls of the source: *; ? = inconclusive; . = no result given. Rows were chosen to be rich in hits. Some 3.6% of all compounds tested hit in one or more screens of this group. Unless noted, calls come from the whole dose curve; as a rule, active = well fitted curve in the direction sought with a large enough effect; inconclusive = small, poorly fitted or top-dose-only effect, or another doubt; inactive = no such curve, though single readings can be large; an effect the other way counts as inactive or inconclusive.
SMILES,Rango complex inh,PI5P4Ka inh,PLK1 PBD inh,KAT2A inh,Rango dissoc inh,VDR inhibitor
COc1ccc2[nH]c3c(=O)n(CCCC(=O)NC4CCC(C)CC4)c(=S)[nH]c3c2c1 (stereo unspecified),0%,-1,-3%,-3%,27%,15%
CCn1c2ccccc2c2cc(/C=N/n3cn[nH]c3=S)ccc21,0%,.,-18%,-20%,16%,-8%
Cc1nc2c(C(=O)NCCC3=CCCCC3)c[nH]n2c(=O)c1Cl,0%,.,24µM*,-8%,-13%,-18%
O=S(=O)(NCCNC/C=C/c1ccc(Br)cc1)c1cccc2cnccc12,.,.,.,-24%,.,5%
CN1Cc2sc(NC(=S)NC(=O)c3ccccc3)c(C#N)c2CC1(C)C,?,?,13µM*,-4%,?,?
COc1ccc2ccc3c(c2c1)N=CC1(O3)N(C)c2ccccc2C1(C)C (stereo unspecified),0%,.,-24%,-29%,-9%,50µM*
CCc1ccc(N=C2NC(=O)/C(=C/c3cc(Br)c(OCC(=O)O)c(OC)c3)S2)cc1,0%,-97*,30µM*,?,0%,?
COc1ccccc1C1CC(=O)Oc2cc3c(cc21)OCO3 (stereo unspecified),.,.,.,28µM*,.,?
CCCCn1c(O)c(N=NC(=O)c2ccco2)c2ccccc21,-1%,-15,19µM*,-5%,-13%,50µM*
CCc1ccc(/C=C2\SC(=S)N(CCCC(=O)Nc3ccccc3C(=O)O)C2=O)cc1,-1%,?,21µM*,?,-4%,?
COCCNC(=O)/C(C#N)=C/c1cc(Br)c(O)c(OC)c1,?,?,3%,-4%,?,-2%
CCOc1cc(/C=C2/C(=N)N3C(=NC2=O)SN=C3S(=O)(=O)C(C)C)ccc1OC(=O)c1ccco1,?,-83*,27µM*,-23%,?,?
COc1cc(NC(=O)c2ccc(NC(=O)N3CCSc4ncccc43)cc2)cc(OC)c1,.,.,.,0%,.,9%
O=C1CC(c2ccc3c(c2)OCCO3)Oc2ccccc21 (stereo unspecified),-4%,0,8.4µM*,-3%,7%,-14%
c1ccc2c(c1)ncn2Cc1nnc2sc(-c3ccncc3)nn12,-2%,.,12µM*,-3%,-3%,-13%
CC1(C)CC(=O)C=C(Nc2cccc(F)c2)C1,?,1,30µM*,3%,?,1%
Cc1ccc(C2=Nc3ccccc3N(C(=O)c3ccccc3)C(C)C2)cc1 (stereo unspecified),4%,-6,30µM*,-1%,2%,-2%
O=C(Cn1cnc2sc(-c3ccccc3)cc2c1=O)NCc1ccco1,-3%,-83*,2.7µM*,?,-1%,?
COc1cccc(C(=O)n2nc(-c3ccco3)nc2NCc2cccs2)c1,.,.,.,-8%,.,4%
Nc1ccc(-c2nc3nc(N)nc(N)c3nc2-c2ccc(N)cc2)cc1,3%,-51*,-13%,-5%,-4%,-9%
COc1cc(C(C)=O)ccc1OCc1cn(CC(=O)c2ccc(O)cc2)nn1,-1%,?,24µM*,.,9%,89µM*
O=C(CC12CC3CC(CC(C3)C1)C2)N/N=C/c1ccncc1,-1%,-5,27µM*,4%,-6%,?
CCN(C(=O)C1CCCN(c2ncnc3c2nc2n3CCCCC2)C1)c1cccc(C)c1 (stereo unspecified),.,.,.,-3%,.,8%
COc1cccc(-n2c(=S)sc3c(=O)n(-c4ccccc4OC)c(=S)[nH]c32)c1,-3%,-8,?,-3%,13%,-2%
CC(C)(C)c1ccc(O)c(O)c1,5%,-88*,-8%,-4%,15%,13%
SMILES,Rango complex inh,PI5P4Ka inh,PLK1 PBD inh,KAT2A inh,Rango dissoc inh,VDR inhibitor
CCc1ccccc1N(C)C(=O)c1cc2c(=O)oc3ccccc3c2s1,.,.,.,-6%,.,-15%
O=C1C(Cl)=C(N2CCOCC2)C(=O)N1c1ccccc1Cl,?,.,-17%,-6%,-5%,45µM*
CC1CCCN(S(=O)(=O)c2ccc3c(c2)C(C)(C)C(=O)N3C)C1 (stereo unspecified),?,-1,-3%,28µM*,1%,5%
CC(CC(C)(C)C)CP(=O)(O)CC(C)CC(C)(C)C (stereo unspecified),.,.,.,-3%,.,?
CCN(CC)c1nc2c(S(=O)(=O)c3ccc(C)cc3)nnn2c2ccsc12,.,.,.,-6%,.,5%
Cc1sc(NC(=O)CCS(=O)(=O)c2ccccc2)c(C#N)c1C,0%,?,13µM*,-25%,32%,89µM*
CC(C)(C)S(=O)(=O)/C(C#N)=N/Nc1ccc(S(C)(=O)=O)cc1,-4%,12,21µM*,-8%,-12%,-4%
CCc1nnc2c(Nc3cccc(F)c3)nc3ccc(C(=O)c4ccccc4)cc3n12,.,.,.,-4%,.,2%
CCCNC(=O)N1N=C(c2ccc(N)cc2)c2cc3c(cc2C1C)OCO3 (stereo unspecified),.,.,.,-13%,.,-21%
COc1ccc(-n2ccnc(NCc3ccc(Cl)cc3)c2=O)cc1,.,.,.,-10%,.,17%
S=c1[nH]c2ccc(Cc3ccc4[nH]c(=S)[nH]c4c3)cc2[nH]1,0%,-25,21µM*,-23%,0%,-13%
Cc1onc(-c2ccccc2)c1C(=O)n1nnc2ccccc21,3%,-5,?,-2%,9%,-22%
O=C(COc1ccc(Cl)cc1Cl)Nc1cccc(-c2ccc(N3CCOCC3)nn2)c1,0%,-7,-8%,-5%,-10%,-14%
CCC(NC(=O)Nc1cc(OC)ccc1OC)c1c(-n2cccc2)sc2c1CCN(CC)C2 (stereo unspecified),.,.,.,-5%,.,3%
NS(=O)(=O)c1ccc(CCNC(=O)CSc2ccc([N+](=O)[O-])cc2)cc1,2%,-2,?,3%,-12%,3%
CCCCOC(=O)c1sc2nc(N3CCOCC3)c3c(c2c1N)CC(C)(C)OC3,0%,2,-5%,2%,28%,10%
Cc1cc(C(=O)OCC(=O)NC2CCCCC2)c(C)o1,1%,-4,-9%,0%,-1%,1%
Cc1nn2c(C)c(C(=O)NC(C)c3ccccc3)cnc2c1-c1ccc(F)cc1 (stereo unspecified),.,.,.,-11%,.,-4%
CCOC(=O)c1ccc(Cl)c(S(=O)(=O)N2CCCC2)c1,7%,-11,21µM*,-15%,0%,-20%
O=C(NNC(=S)Nc1ccccc1)c1cccc(Br)c1,0%,.,?,-6%,1%,5%
COc1cc(/C=C2/C(=N)N3C(=NC2=O)SN=C3S(=O)(=O)C(C)C)ccc1OC(=O)c1ccco1,?,-75*,21µM*,-20%,8.2µM*,?
